# The list is not random: actives were taken first. Their share in the collection is about 4.6%.
# Vaccinia Venus: inhibitors of vaccinia virus (Venus reporter) | Vaccinia virus Venus reporter expression, fluorescence | Potency, µM (highest dose often 36.5 µM), hits mostly inhibitors | 330,000 compounds, 0.46% hits; calls by dose curve; tested in A549 cells; also: nearly all actives have a fitted effect of over 30% in size
# LASV entry inh: blocks Lassa virus binding to or entry into cells. 300,000 compounds, 1.2% hits. Lassa virus pseudotype entry inhibition, cell reporter. Potency, µM (top dose mostly 37.9 µM), hits mostly inhibitors; calls by dose curve; tested in HEK293 cells; also: nearly all actives have a fitted effect of over 50% in size
# Marburg entry inh: inhibitors of Marburg virus binding or cell entry; Marburg virus pseudotyped entry inhibition, cell reporter; Potency, µM (series often up to 37.8 µM), actives largely listed as inhibitors; 300,000 compounds, 1.8% hits; AID 540276; calls by dose curve; tested in HEK293 cells
# HCV inhibitor: blocks hepatitis C virus. 340,000 compounds, 3.4% hits. Potency, µM (top dose mostly 41.8 µM), most hits filed as inhibitors. Huh7.5.1 HCVcc-Cre infection, luciferase reporter, 44 h; active = well fitted inhibition curve with a large enough effect; inconclusive = small, poorly fitted or top-dose-only effect, or another doubt; inactive = no such curve, though single readings can be large or run the other way
#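 After 44 h co-culture of compound, cells and HCVcc-Cre (~0.5 moi), substrate is added for 15 min at room temperature and luciferase measured over 15 sec. Cells were seeded at 1,000/well and pre-cultured 4 h.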
# VACV mCherry inh: inhibitors of vaccinia virus infection (mCherry reporter signal) | Vaccinia virus mCherry reporter infection, fluorescence | Potency, µM (titrated, usually from 36.5 µM), usual class: inhibitors | 310,000 compounds, 0.63% hits; calls by dose curve; tested in A549 cells; also: nearly all actives have a fitted effect of over 35% in size
# A number is an active result; - = inactive; ? = inconclusive; . = no result shown; ! = not active in a repeat; [ ] = dose if it differs, or a comment.
SMILES,Vaccinia Venus,LASV entry inh,Marburg entry inh,HCV inhibitor,VACV mCherry inh
CCCn1c2c(c(O)c(C(=O)Nc3ccc(C)cn3)c1=O)CCCC2,.,.,-,.,.
O=C(/C=C/c1ccc([N+](=O)[O-])s1)N1CCCC1,13µM,.,.,?,?
CN(C)CCNc1nc2sc3c(c2c(=O)n1-c1ccc(F)cc1)CCCCC3,-,?,?,?,-
O=C(Nc1ccc2c(c1)N(C1CCCC1)C(=O)c1ccccc1S2)c1ccccc1,-,2.82µM,.,.,-
O=C(Nc1cccc(Cl)c1)Nc1cc(S(=O)(=O)N2CCCCC2)ccc1Cl,?,?,4µM,11µM,-
CCOc1cc2c(C#N)c(N(CC)CC)nc(N)c2c(N)n1,?,.,.,-,?
COc1cc(OC)c(NC(=O)c2ccc3nc(C(C)C)oc3c2)cc1Cl,-,-,.,.,-
O=C1OCCN/C1=C/C(=O)c1ccccc1,.,.,-,.,.
COC(=O)[C@@]1(Cc2ccccc2)[C@@H]2C(=CC(=O)[C@H]2CC(=O)C(=O)N(C)C)CN1C(=O)c1ccccc1,?,?,20.6µM,?,?
CCOc1ccc(S(=O)(=O)/N=C(\N)c2ccccc2)cc1,-,13µM,-,?,?
Clc1ccc(/C=C/c2ccncc2)cc1Cl,?,.,.,.,4.5µM
CCN1CCN(S(=O)(=O)c2ccc(Cl)c(C(=O)N(C)CCOc3ccc(Cl)cc3)c2)CC1,?,?,?,?,-
O=C(CCn1cnc(-c2ccccc2)c1-c1ccccc1)N/N=C/c1ccccc1O,.,23µM,?,?,.
COc1cccc2c1C(=O)c1c(O)c3c(c(O)c1C2=O)C[C@@](O)(C(C)=O)C[C@@H]3O[C@H]1C[C@H](N)[C@H](O)[C@H](C)O1,-,?,0.231µM,6.31µM!,-
COc1cc(OC)cc(C(=O)NC(=S)Nc2nc(-c3cc4ccccc4o3)cs2)c1,-[7.34 µM],.,.,-,-[7.34 µM]
Cc1cc(N)n2ncc(-c3ccccc3)c2n1,-,-,?,?,-
Cc1ccc2[nH]c(=O)c(C(c3nnnn3C3CCCC3)N3CCCc4ccccc43)cc2c1 (stereo not drawn),.,?,5.8µM,-,.
O=c1oc2ccccc2c2c1cnc1ccccc12,-,.,.,-,-
C#CCCCON=C1C[C@@H](O)[C@H](O)[C@H]2[C@@H]3C(=O)N(C[C@@H]4CCCO4)C(=O)[C@@H]3CC[C@H]12,.,-,-,.,.
COc1cccc(-c2csc(N3CCN(C(=O)Nc4ccc(Cl)cc4)CC3)n2)c1,?,.,.,11.2µM,?
COc1cc2ncn(-c3cc(OCc4ccccc4Cl)c(C(N)=O)s3)c2cc1OC,.,0.628µM,.,.,.
Cc1cccc(NC(=O)CSCC(=O)N(CCC(C)C)c2c(N)n(Cc3ccccc3)c(=O)[nH]c2=O)c1,-,10µM,?,?,-
COc1ccccc1CNC(=O)c1cccc(S(=O)(=O)N2CCN(c3ccc(F)cc3)CC2)c1,.,.,.,11µM,.
COCCNC(=O)c1ccc2c(Cl)c3c(nc2c1)CCC3,-,-,?,-,-
Cc1ccccc1-c1nc(SCC(=O)NCc2ccco2)c2c(=O)n(C)c(=O)n(C)c2n1,-,-,.,.,-
SMILES,Vaccinia Venus,LASV entry inh,Marburg entry inh,HCV inhibitor,VACV mCherry inh
COc1ccc2ncn(-c3ccccc3)c2c1,.,-,-,-,.
Cc1nc2cc(-c3ccc(Cl)cc3)nn2c(NCCN(C)C)c1C,-,?,?,17.8µM,?
CCOC(=O)c1cc(CC)sc1NC(=O)C1CC(=O)NN1Cc1ccccc1 (stereo not drawn),-,-,?,5.6µM,?
Cc1cnc(C(=O)N2CCN(c3ccc(C(F)(F)F)cn3)CC2)cn1,-,-,?,-,-
Cc1cnc2ccccc2c1/C=C/c1ccc(N(C)C)cc1,-,.,.,.,-
O=C(NCCCN1CCCCCC1)c1ccc2c(Cl)c3c(nc2c1)CCCC3,?,?,?,0.63µM,-
C/C(CC(=O)Nc1ccccn1)=N\NC(=O)c1ccccc1O,-,?,?,7.1µM,4µM
Cc1ccc(/C=C/C(=O)c2ccc([N+](=O)[O-])o2)cc1,?,.,.,0.56µM,-
O=C(COc1ccccc1C(=O)Nc1ccccc1)Nc1ccc(-c2ccccc2)cc1,-,.,.,.,-
COc1cc(OC)c(NC(=O)c2ccoc2C)cc1Cl,.,-,?,?,.
COCCn1c(SCC(=O)Nc2ncc(C)s2)nc2sc3c(c2c1=O)CCC3,.,.,.,2.2µM,.
CCc1nc2cc(C(=O)N(C)C3CCOC3)cc(NC(=O)c3ccccc3OC)c2n1C (stereo not drawn),-,.,.,.,-
C/C(=N\NC(=O)c1ccccc1OCc1ccc(F)cc1)c1ccccn1,.,.,.,2.8µM,.
Cc1cc(C)c(-c2csc(NC(=O)/C=C/c3cccs3)n2)c(C)c1,?,?,?,10µM,?
Cc1cnc(N)c2c(=O)oc3ccccc3c12,-,.,-,6.3µM,-
C/C(=N\NC(=S)Nc1cccc(C)c1)c1ccccc1,-,?,-,?,-
CC(=O)c1ccc(C(=O)NCC2Cc3cccc(-c4ncccn4)c3O2)cc1 (stereo not drawn),-,.,.,.,-
Cc1cccc(N2CCN(C(=O)CN3CCSc4ccccc43)CC2C)c1 (stereo not drawn),-,-,.,.,-
COCCNC(=S)N/N=C/c1ccc(N2CCOCC2)cc1,-,?,23µM,-,-
c1ccc(-n2nnc3c(N4CCOCC4)ncnc32)cc1,.,5.2µM,2.3µM,-,.
